In PubChem BioAssay AID1347075 (National Center for Advancing Translational Sciences (NCATS), 2019):
About 5,500 (1.4%) of roughly 400,000 compounds were called active. Not shown: some 9% with an inconclusive outcome. For the sample, actives were picked, then their nearest neighbours and some compounds at random. Values without a mark were called inactive. The call rests on the fitted dose curve; in most records, active means well fitted cell-killing curve with a large enough effect; inconclusive means small, poorly fitted or top-dose-only effect, or effect the other way; inactive means flat fitted curve, though single readings scatter.

Experiment: qHTS assay for MDR1-selective chemotherapeutics: Primary screen using the parental adenocarcinoma cell KB-3-1; further: nearly all actives have a fitted effect of over 60% in size
Conditions: KB-3-1 viability, CellTiter-Glo ATP luminescence, 72 h; series mostly up to 46.1 µM; activity change, negative = cytotoxic: at the top concentration
How it was run: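 Viability of parental KB-3-1 cells, measured by CellTiter-Glo luminescence, followed a 72 h incubation at 37 °C with pinned compounds in phenol-red-free DMEM containing 10% FBS.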
On the % scale 0 is the no-effect control and ±100 the full control effect; potency means the concentration at half of the fitted maximal effect.

Compound | activity change, negative = cytotoxic | Potency
CC1CN(C(=O)N2CCC(C(=O)NCc3cccs3)CC2)c2ccccc2O1 (stereo not given) | 0.156% | –
COc1ccc(C(O)c2nc(-c3ccc4c(c3)OCO4)cs2)cc1 (stereo not given) | 0% | –
O=C(CCC(=O)N1CC2CCCN2c2ccccc21)NCc1ccccc1Cl (stereo not given) | -1.48% | –
COc1cccc(-c2nnc(SCCOc3ccc4c(C)cc(=O)oc4c3)o2)c1 | 6.22% | –
COc1ccccc1N1CCN(c2ccc(=O)n(CC(=O)NCc3ccc(OC(C)C)cc3)n2)CC1 | -17.2% | –
Cc1cccc(N(C)C(=O)c2cc3c(=O)[nH]c4ccc(C)cc4c3s2)c1 | – | 7.31 µM (active)
O=c1c2cccnc2n(Cc2cccc(F)c2)c(=O)n1Cc1ccccc1Cl | 4.6% | –
Oc1ccccc1-c1nc(/C=C/c2ccc(F)cc2)no1 | -0.486% | –
COc1ccc(C)cc1NC(=O)CCS(=O)(=O)c1cccc2nonc12 | 6.36% | –
COc1ccccc1NC(=O)c1cc(N2C(=O)C3C4CCC(C4)C3C2=O)ccc1Cl (stereo not given) | 26.6% | –
COc1ccc(-c2cc(NCc3ccc(F)cc3)n3cnnc3n2)cc1 | 0.251% | –
CCCNC(=O)C1CCC(Cn2c(=O)c3sccc3n(Cc3ccccc3F)c2=O)CC1 (stereo not given) | 3.19% | –
CCc1ccc(NC(=O)Cn2c(=O)n(CCC(=O)NCc3ccc4c(c3)OCO4)c(=O)c3ccccc32)cc1 | -7.33% | –
CCOc1ccc(C(NC(=O)c2cc(OC)c(OC)c(OC)c2)c2cc(Cl)c3cccnc3c2O)cc1 (stereo not given) | 1.48% | –
COc1ccc(NC(=O)CCCN2C(=O)CCn3nc(-c4cn(C)c5ccccc45)cc32)cc1OC | 11.5% | –
Cc1ccc(-c2nnc3ccc(SCC(N)=O)nn23)cc1 | -10.6% | –
CCc1ccc(NC(=O)CN2CCSc3ccc(S(=O)(=O)N4CCCC4)cc32)cc1 | – | 16.4 µM (active)
COc1ccc(-c2cc(NC=O)c3ncc(-c4cc(OC)c(OC)c(OC)c4)n3c2)c(OC)c1 | – | 1.3 µM (active)
CCN(C(=O)c1ccc(Br)cc1)c1ccccc1 | -3.05% | –
Fc1ccccc1Oc1ncnc2c1oc1ccccc12 | 5.25% | –
CN(C)c1ccc(C(CNS(=O)(=O)c2cc(F)ccc2F)N2CCOCC2)cc1 (stereo not given) | 2.75% | –
Cc1cccc2c1-c1sc(C(=O)Nc3ccc(F)cc3F)cc1CO2 | -20.5% | –
O=C(NC1CCCCC1)c1ccc2c(c1)N(Cc1ccc(Cl)cc1)C(=O)c1ccccc1S2=O (stereo not given) | 5.96% | –
CCN(CC)S(=O)(=O)c1ccc(N(C)CCc2ccc(OC)c(OC)c2)nc1 | – | inactive

Compound | activity change, negative = cytotoxic | Potency
CCOC(=O)c1cc2c(ccn2C)n1CC(=O)N1CCC(C)CC1 | – | 23.1 µM (active)
COc1ccccc1N1CCN(C(=O)C2CCN(S(=O)(=O)c3c(C)noc3/C=C/c3ccc(C)cc3)CC2)CC1 | -0.427% | –
Cc1cccc(-c2nc(SCC(=O)Nc3cc(C)on3)c3c(=O)n(C)c(=O)n(C)c3n2)c1 | 17.7% | –
O=C(Nc1ccc2nc(SCC(=O)N3CCc4ccccc43)sc2c1)c1ccccc1F | 9.11% | –
CSc1nc(Nc2ccc(F)cc2)cc(-c2ccccc2)n1 | 5.28% | –
CC(=O)Nc1cccc(-c2ccnc3c2CC(C)(C(=O)NCc2ccco2)O3)c1 (stereo not given) | -6.09% | –
C/C(=N/NC(=O)CCc1ccccc1)c1ccco1 | 19.7% | –
CCc1cccc(-n2nnc(-c3nsc(NC(=O)c4ccc(C)cc4)n3)c2C)c1 | 0.369% | –
CCCCCn1c(=O)[nH]c2cc(C(=O)Nc3ccc(F)cc3)ccc2c1=O | -2.16% | –
Cc1cccc2sc(N(CCCN(C)C)C(=O)CCS(=O)(=O)c3ccccc3)nc12 | – | 20.6 µM (active)
O=C(OCC(=O)N1CCN(C(=O)c2ccco2)CC1)c1cccc(O)c1 | -20% | –
O=C1CCC[C@@H]2C[C@@]3(C[C@@H]4CCN1[C@H]24)Nc1ccccc1NC3=NCc1ccccc1 | 6.89% | –
Cc1ccc(Oc2c(C(F)(F)F)oc3c(CN4CCCCC4)c(O)ccc3c2=O)cc1 | 5% | –
CCc1nn(CC(=O)N2CCN(c3ccc(Cl)cc3)CC2)c(=O)c2cc3occc3n12 | -3.22% | –
COc1ccc(NC(=O)Cn2c(=O)n(Cc3ccc(C(=O)NCc4ccccc4Cl)cc3)c(=O)c3ccccc32)cc1 | 4.15% | –
Cc1ccc(C)c(N2CCN(C(=O)Cc3c(C(=O)O)c(C)cn3C)CC2)c1 | 6% | –
CCOc1ccccc1CNC(=O)c1cnc2c(-c3ccc(OCC)c(OCC)c3)c(C)nn2c1C | 4.74% | –
Cc1cc(C)c(NC(=O)CCc2c(C)nc3c(c(C)nn3C(C)(C)C)c2C)c(C)c1 | 20.8% | –
CS(=O)(=O)N(CC(=O)NCc1ccco1)c1ccc2c(c1)OCO2 | -2.96% | –
Cc1nnc2n1N=C(c1ccc3c(c1)NC(=O)CO3)CS2 | -55.2% | –
COc1ccc(CNC(=O)CSCc2nc(-c3ccccc3F)oc2C)cc1 | -11.1% | –
Cc1ccc2cccc(NC(=O)c3cccc4ccccc34)c2n1 | 4.73% | –
Cc1cc(C)nc(N/N=C/c2c(CO)cnc(C)c2O)n1 | 13.8% | –
COc1ccccc1NC(=O)C1=C(C)Nc2nc3ccccc3n2C1c1cccs1 (stereo not given) | – | 3.26 µM (active)

Compound | activity change, negative = cytotoxic | Potency
NC(=O)CSc1nc2c(oc3ccccc32)c(=O)n1Cc1ccccc1 | 1.42% | –
COC(=O)COc1cccc2c(=O)n(CC(=O)NCc3ccccc3)ccc12 | – | 6.51 µM (active)
NC(=O)C1(N2CCCCC2)CCN(C(=S)Nc2ccc(Cl)cc2)CC1 | – | 11.6 µM (active)
COc1cc(-c2noc(C3CCCN(S(=O)(=O)c4cccc(Cl)c4)C3)n2)cc(OC)c1OC (stereo not given) | 0% | –
Cc1ccc(N2CCN(C(=O)CCc3c(C)nc4c(c3C)c(=O)n(C)c(=O)n4C)CC2)c(C)c1 | 11.6% | –
CCN(CC)CCNCC(=O)Nc1ccc(Oc2ccccc2)cc1 | -6.12% | –
COc1ccccc1NC1=NC(c2ccc(Cl)cc2)N=C(N)N1 (stereo not given) | – | 3.66 µM (active)
CCOC(=O)c1ccc(NC(=O)CCS(=O)(=O)c2ccc3c(c2)oc(=O)n3C)cc1 | 22.5% | –
Cc1ccc(C)c(N2CCN(S(=O)(=O)c3ccc4c(c3)C(C(C)C)C(=O)N4)CC2)c1 (stereo not given) | -22.4% | –
Cc1ccc(-c2nc3ccccn3c2Nc2c(C)cccc2C)o1 | -3.73% | –
Cc1ccc(NC(=O)COC(=O)C2CC2)cc1S(=O)(=O)N1CCOCC1 | 12.9% | –
Cc1ccc2c(c1)c1c(c(=O)n(-c3ccccc3)c(=O)n1CC(=O)c1ccc(Cl)cc1)n2C | 5.37% | –
COc1cc(/C=N/O)cc(Br)c1OCc1cccc(Cl)c1 | – | 14.6 µM (active)
COCCNc1nc(-n2nc(C)cc2C)nc2sc3c(c12)CCCC3 | – | 11.6 µM (active)
CCCN1CCc2nc(N3CCN(C)CC3)ncc2C1 | 0.109% | –
COc1ccc(C(=O)NNc2cc(C)nc(NNC(=O)c3ccc(OC)cc3)n2)cc1 | 0% | –
CCOc1ccc(-n2c(O)c(/C=N/Nc3nc(C)cc(C)n3)c3ccccc3c2=O)cc1 | – | 20.6 µM (active)
CCN(CC)c1ccc(/C=N/NC(=O)c2cnccn2)c(O)c1 | – | 0.731 µM (active)
CCC(=O)N1CCc2cc(S(=O)(=O)NC(Cc3ccccc3)C(=O)NCc3ccccc3)ccc21 (stereo not given) | 3.83% | –
COc1ccc(CCNC(=O)c2cc3cccc4c3n2CC(C)S4)c(OC)c1OC (stereo not given) | -27.6% | –
COc1ccccc1CN1CCC(CNC(=O)c2cnn(-c3ccccc3Cl)c2C2CCN(C(=O)OC(C)(C)C)CC2)CC1 | -12.9% | –
CCOc1[nH]n(-c2ccc(Cl)cc2)c(=O)c1C=Nc1ccc(O)cc1 | – | 18.4 µM (active)
